# The sample as a whole holds a higher share of hits than the screen did.
# HT1080NT lethal – kills 2HG-producing HT-1080-NT fibrosarcoma cells; HT-1080-NT fibrosarcoma viability, CellTiter-Glo ATP luminescence, 48 h; Potency, µM (titrated, usually from 46.1 µM), usual class: cytotoxic; 360,000 tested, 1.6% active; AID 686970;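 also: NT is the 2HG producing partner of a matched IDH1 knockdown line; nearly all actives have a fitted effect of over 55% in size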
#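 Compounds were tested in concentration-response format on HT-1080-NT cells for 48 hours at 37 degrees C. Cell viability came from CellTiter-Glo luminescence; curves were classified by r2, response magnitude and activity.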
# HT1080 IDH1KD tx – kills HT-1080 cells with IDH1 knockdown; HT-1080 IDH1 knockdown viability, ATP luminescence, 48 h; Potency, µM (top dose mostly 46.1 µM), usual class: cytotoxic; 360,000 tested, 2% active; AID 686971
#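 % activity derives from luminescence (CellTiter-Glo), normalised to DMSO and no-cell wells. HT-1080-IDH1KD cells, 750/well, had 48 h compound exposure at 37 °C.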
# DT40 TDP1 CPT – growth inhibition of DT40 Tdp1-/-;hTDP1 cells with camptothecin (screen for TDP1 inhibitors); chicken DT40 Tdp1-/-;hTDP1 cells + 20 nM CPT, ATP luminescence, 48 h; Potency, µM (doses to about 46.2 µM), most hits filed as inhibitors; 420,000 tested, 12% active; also: nearly all actives have a fitted effect of over 55% in size
#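 Cell growth measured by CellTiter-Glo luminescence after a minimum 48 h, 37 C compound exposure with 20 nM CPT in Tdp1-knockout DT40 cells stably expressing hTDP1, seeded 400/well; qHTS titration format.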
# 12-LOX inh – inhibitors of human 12S-lipoxygenase ALOX12 | P18054 | purified 12hLO, xylenol orange hydroperoxide absorbance | Potency, µM (titrated, usually from 108 µM), actives largely listed as inhibitors | 580,000 tested, 1.1% active | AID 1671190
# Target sequence (P18054 whole entry, looked up): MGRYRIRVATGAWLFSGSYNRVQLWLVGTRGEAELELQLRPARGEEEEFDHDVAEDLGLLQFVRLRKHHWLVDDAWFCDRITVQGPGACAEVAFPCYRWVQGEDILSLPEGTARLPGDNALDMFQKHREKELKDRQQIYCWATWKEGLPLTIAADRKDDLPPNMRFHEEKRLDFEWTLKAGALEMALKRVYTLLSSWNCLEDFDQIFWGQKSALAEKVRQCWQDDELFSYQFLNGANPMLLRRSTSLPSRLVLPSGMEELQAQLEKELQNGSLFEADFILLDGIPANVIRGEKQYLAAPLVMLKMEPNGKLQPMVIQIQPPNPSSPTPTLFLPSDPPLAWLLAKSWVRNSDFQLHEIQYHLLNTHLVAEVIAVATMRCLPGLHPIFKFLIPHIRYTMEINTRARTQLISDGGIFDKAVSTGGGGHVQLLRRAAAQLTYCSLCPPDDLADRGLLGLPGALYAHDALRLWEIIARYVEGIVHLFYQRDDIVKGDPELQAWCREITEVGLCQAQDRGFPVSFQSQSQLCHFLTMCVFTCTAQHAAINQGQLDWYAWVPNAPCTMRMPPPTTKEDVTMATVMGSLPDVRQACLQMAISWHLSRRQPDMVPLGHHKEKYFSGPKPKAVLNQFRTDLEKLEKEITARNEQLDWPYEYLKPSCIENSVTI
#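 Purified human 12hLO (150 nM final) in 25 mM Hepes, 0.01% Triton X-100, pH 7.0 was preincubated 15 min at room temperature with compound. Then 40 uM arachidonic acid was added, 30 min. Hydroperoxide was read by Fe-XO absorbance ratio 573/405 nm.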
# IL1B secr inh – inflammasome signaling inhibition, IL-1 beta readout; 360,000 tested, 4.7% active; AID 743279; THP-1 LPS/ATP IL-1B secretion, AlphaLISA, 16 h; hits give low values; activity change, % at 57.5 µM; in the data active = activity change below about -50%; inconclusive = mostly about -30% to -49%
#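 Secreted IL-1B measured by AlphaLISA bead assay after 16 h compound exposure of THP-1 cells; compounds (final up to 57.5 uM) added 1 h before LPS (250 ng/mL) and ATP (1.25 mM) stimulation; lower signal means less secretion.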
# DT40 TDP1 no CPT – qHTS for Inhibitors of human tyrosyl-DNA phosphodiesterase 1 (TDP1): qHTS in cells in absence of CPT; DT40 Tdp1-/- hTDP1 cells, no CPT, ATP luminescence, 48 h; Potency, µM (top dose mostly 46.2 µM), actives largely listed as inhibitors; 420,000 tested, 15% active; AID 686978, 2013; also: nearly all actives have a fitted effect of over 55% in size
#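 No-CPT arm: Tdp1-/-;hTDP1 DT40 cells (400/well) plus compounds, incubated ≥48 hr at 37 °C. Readout CellTiter-Glo luminescence.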
# Numbers stand for hits; n = inactive; u = inconclusive; x = no result given; [ ] = remark or other dose. Unless noted, calls follow the shape of the dose curve; as a rule, active = well fitted curve in the direction sought with a large enough effect; inconclusive = small, poorly fitted or top-dose-only effect, or another doubt; inactive = no such curve, though single readings can be large; an effect the other way counts as inactive or inconclusive.
SMILES,HT1080NT lethal,HT1080 IDH1KD tx,DT40 TDP1 CPT,12-LOX inh,IL1B secr inh,DT40 TDP1 no CPT
Cc1[nH]n(-c2ccccc2)c(=O)c1N=Nc1cccc(Cl)c1,u,n,n,n,n,u
COc1ccccc1-c1nnc(C2CCN(C(=O)c3cccc(Cl)c3)CC2)o1,x,x,u,n,x,16.4µM
NC1=NC[C@H](Cc2ccc(O)cc2)N1CC1CCCCC1,n,n,u,n,n,15µM
CCOC(=O)C1(C)CCCN(C(=O)c2c(-c3ccccc3)noc2C)C1 (stereo not drawn),n,n,13µM,n,n,u
CCOc1ccc(C(=S)N2CCCC2)cc1OC,n,n,n,n,n,n
Cc1cc(=O)n(CC(=O)Nc2ccc(C(C)C)cc2)c(N2CCOCC2)n1,x,x,x,n,x,x
Cc1ccc(C2Cn3nnc(C(=O)N4CCC(C(=O)NCc5ccccc5F)CC4)c3CO2)cc1 (stereo not drawn),x,x,x,n,x,x
Cc1ccc(SC(C)C(=O)Nc2c(C)cccc2C)cc1 (stereo not drawn),x,x,x,n,x,x
CC(=O)Oc1ccc(N(C(C)=O)S(=O)(=O)c2ccc(Cl)cc2)c2ccccc12,u,u,29.1µM,n,n,u
CC(NC(=O)CSc1ncnc2ccccc12)c1ccccc1 (stereo not drawn),x,x,x,n,x,x
COc1ccc(S(=O)(=O)N2CCCC(C(=O)Nc3ccc4c(c3)OCCO4)C2)cc1 (stereo not drawn),n,n,21µM,n,u,u
O=C(Nc1cccnc1)c1ccc(S(=O)(=O)c2ccc(Cl)cc2)cc1,n,n,u,n,-66,23µM
CCc1nc2c(c(-c3ccc(Cl)cc3)n1)CN(Cc1ccc(F)cc1)CC2,x,x,x,n,x,x
CCCc1noc(-c2ccn3c(CNC(=O)c4ccccc4F)nnc3c2)n1,x,x,x,50µM,x,x
COc1ccc(S(=O)(=O)N(Cc2ccccc2)c2ccccc2C(=O)N2CCOCC2)cc1,23µM,u,u,n,n,u
O=C(CSc1nnc(NCc2ccc(F)cc2)s1)Nc1ccnn1C1CCCC1,x,x,x,n,x,x
CS(=O)(=O)N1CCc2n[nH]c(=O)n2CC1,x,x,x,n,x,x
C=CCNc1n[nH]c(=S)s1,n,n,5.17µM,u,n,2.59µM
Cc1cc(C(=O)Nc2nc(-c3ccc(C)c(C)c3)c(C)s2)no1,x,x,x,n,x,x
Cc1nc2c(o1)C(=O)c1ccccc1C2=Nc1ccccc1,5.8µM,2.91µM,2.31µM,n,-100.3,2.06µM
COc1ccc(N2CSC3=C(C#N)C(c4cccs4)CC(=O)N3C2)cc1 (stereo not drawn),n,n,n,n,n,n
CCOc1nc(N=C(N)N)nc2c(C)cccc12,n,n,16µM,n,n,23µM
Cc1cc(C)n(-c2nc(NCC3CCCO3)c3c4c(sc3n2)COC(C)(C)C4)n1 (stereo not drawn),n,n,5.17µM,n,-50.7,3.66µM
CC(C)(C)OC(=O)CC1(C#N)c2ccccc2C(Br)=CN1C(=O)c1ccccc1 (stereo not drawn),n,u,u,n,n,16µM
CCOc1ccc(NC(=O)c2cn(CC(C)C)c(=O)c3c2c2ccccc2n3C)cc1,n,n,u,n,n,8.2µM
SMILES,HT1080NT lethal,HT1080 IDH1KD tx,DT40 TDP1 CPT,12-LOX inh,IL1B secr inh,DT40 TDP1 no CPT
NS(=O)(=O)c1ccc(NCc2c(F)cccc2Cl)cc1,n,n,n,n,n,u
O=C(CN1C(=O)S/C(=C\C=C\c2ccccc2)C1=O)Nc1cccc(O)c1,u,u,u,n,-110,u
CC(=O)Nc1ccc(OC(=O)c2ccc(Cl)cc2)cc1,n,n,n,n,n,n
C=CCOc1cccc(NC(=O)CCc2ccccc2)c1,x,x,x,n,x,x
Cc1ccc2[nH]c(=O)c(CN(Cc3ccco3)S(=O)(=O)c3c(C)ccc4nsnc34)cc2c1,n,n,u,n,-58.3,u
Cc1ccc(S(=O)(=O)N2CCN(C(=O)CSC(=S)N3CCCC3)CC2)c(C)c1,n,n,5.2µM,n,n,3.3µM
O=C(CN1CCN(CC(=O)N2CCCCCC2)CC1)NCCc1c[nH]c2ccccc12,x,x,x,n,x,x
O=C(NC(=S)Nc1ccc(N2CCCC2)cc1)c1ccc(F)cc1,n,n,n,u,n,n
O=C(Nc1cccc(C(=O)OCc2cc(=O)n3c4c(sc3n2)CCCC4)c1)c1ccc(Cl)cc1,x,x,u,u,x,n
N=c1oc2cc(O)ccc2cc1C(=O)Nc1ccc(Cl)cc1,n,u,u,n,-88.7,n
CCN1CCN(C(=S)Nc2ccc3nc(N4CCN(CC)CC4)cc(C)c3c2)CC1,n,u,n,n,u,u
COc1ccc(-c2nnc(SC(C(=O)N3CCOCC3)c3ccccc3)n2C)cc1 (stereo not drawn),x,x,x,n,x,x
O=C(CSc1cccc[n+]1[O-])Nc1cc([N+](=O)[O-])ccc1Cl,n,n,n,n,n,n
Cn1c(=S)c2[nH]c(SCCN)nc2n(C)c1=O,n,n,5.8µM,u,n,5.8µM
CC(C)=CCOc1ccc2c(C)c(CCC(=O)N3C[C@H]4C[C@@H](C3)c3cccc(=O)n3C4)c(=O)oc2c1C,x,x,x,n,x,x
COc1cccc(/C=N/NC(=S)Nc2cccc(S(=O)(=O)N(C)C)c2)c1,n,n,4.1µM,u,n,8.2µM
O=C(Nc1ccc2oc(-c3cccnc3)nc2c1)c1cccnc1,n,n,n,n,n,u
CCc1noc(-c2cn(C3CCCN(C(=O)c4cc(C)cc(C)c4)C3)nn2)n1 (stereo not drawn),x,x,x,n,x,x
CCCCC(=O)N1CCN(c2nc(-c3ccc(F)cc3)cs2)CC1,n,n,u,n,n,u
CCCCCCC(=O)N1CCCC(c2nc(-c3cccc(OC)c3)no2)C1 (stereo not drawn),n,n,n,n,-62,u
COc1ccc(-c2cc(N3CCCN(C(=O)C(C)c4ccccc4)CC3)n[nH]2)cc1 (stereo not drawn),x,x,x,n,x,x
CCCSc1nnc(NC(=O)Nc2ccc(F)cc2)s1,u,12µM,21µM,n,n,21µM
COc1ccc(-c2cc(-c3ccccc3O)[nH]n2)cc1,u,u,n,n,n,u
COc1ccc(OC)c(NC(=O)c2cnc(Nc3ccc(C)c(Cl)c3)c3ccccc23)c1,x,x,n,n,x,u
Cc1ccc(-c2nc(C#N)c(NCC(c3cccs3)N(C)C)o2)cc1 (stereo not drawn),x,x,x,n,x,x
Cc1ccc2cc3c(N)nn(C(=O)c4cccc(F)c4)c3nc2c1,x,x,u,n,x,7.3µM
